According to PubChem BioAssay (NCI):
This is part of a sample that, as a whole, favours compounds with a hit. Of some 83,000 tested, about 20% had one in any assay.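 48-hour exposure, single concentration, 96-well plates; percent growth endpoint where 0 means no net growth. Active: below 10.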 Values without a mark were called inactive. The source made the active and inactive calls.

System: BT-549 breast
Assay: NCI-60 one-dose screen, 48 h (100 = growth as untreated, 0 = no growth, -100 = all killed)
Details: 10 µM unless noted

Compound | growth
Oc1ccc(CCC2CCNc3ccccc32)cc1 (centres undefined) | 47.2%
COc1cccc2c1Cc1ccccc1-2 | 106%
CC(=O)[C@@]1(O)CC[C@H]2[C@@H]3CC[C@@H]4CC(=O)CC[C@]4(C)[C@H]3[C@@H](O)C[C@@]21C | 102%
CSCCC(NC(=O)C(Cl)Cl)C(=O)O (centres undefined) | 102%

System: MDA-MB-435 melanoma
Assay: as above
Details: 10 µM unless noted

Compound | growth
O=C(OCC1CCCO1)c1ccc([N+](=O)[O-])cc1 (centres undefined) | 109%
Cc1ccc(NC(=O)c2ccccc2Cl)cc1 | 109%
C/C(O)=C(/C=N\C(=S)Nc1ccc(S(=O)(=O)Nc2nccs2)cc1)C(=O)Nc1ccccc1C | 109%
NC(=S)N/N=C/c1ccc(Cl)cc1 | 110%
O=C(NC1CCCCC1)c1ccc(Cl)cc1 | 105%
CCOC(=O)CO | 104%
CC(c1ccccc1)N(C)C (centres undefined) | 119%
CC(CCC#N)(CCC#N)C(=O)c1ccccc1 | 107%
Cc1ccc2nc(-c3ccc(N=Cc4ccccc4O)cc3)sc2c1 | 105%
Nc1cc2ccccc2c(O)c1O | -81.1% (active)
CCOc1ccccc1NC(=O)CCl | 83.9%
CCC12OC(COc3ccccc3)CN1CCN2c1ccccc1 (centres undefined) | 98.6% [100 µM]
Cc1ccc(S(=O)(=O)CCCl)cc1 | 117%
CC(C)c1ccccc1NC(=O)N1CCC(C(C)C)CC1 | 91.9%
COc1ccc(C2CC(c3ccccc3)=Nc3ccccc3S2)cc1 (centres undefined) | 98.8%
NC(CO)(CO)c1ccccc1 | 98.4%
C=CC(=O)OC1CCC(C(C)(C)CC)CC1 (centres undefined) | 103%
Cc1[nH]n(-c2ccccc2)c(=O)c1C=NC(=S)C(N)=S | 109%

Compound | growth
COc1cccc2c1Cc1ccccc1-2 | 103%
NC(=O)N1CCOCC1 | 116%
CCC(=O)Oc1ccc2ccccc2c1 | 101%
C=CCN1CCCC1=O | 101%
O=C(O)c1cccc(-n2ncc(Cl)c(Cl)c2=O)c1 | 93.2%
Cc1ccc(OC(=O)c2ccccc2)cc1 | 112%
O=Cc1c(O)c2ccccc2[nH]c1=O | 118%
CC(=O)c1ccc(C)cc1 | 112%
N#Cc1ccc2nc[nH]c2c1 | 109%
COC(=O)Cc1cc(COC(C)=O)ccc1C | 116%
c1ccc(-c2ccc3ccccc3c2)cc1 | 103%
C=CCC(OC(C)=O)c1ccc(C(C)C)cc1 (centres undefined) | 124%
C=C(OC(C)=O)c1ccccc1 | 107%
Nc1cccc2cccc(O)c12 | 108%
CC(=O)c1cccs1 | 109%
O=C(O)CSCC(=O)Nc1cc(C(F)(F)F)ccc1Cl | 111%
CCCCNC(=O)c1ccc(OCC)cc1 | 103%
